Results filed as inconclusive are left out. A call without a number means that no potency is given here. Some structures have more than one record in an assay (separate samples or runs), and their calls can disagree. The source made the active and inactive calls. Calls come from the whole dose curve; as a rule, active = well fitted inhibition curve with a large enough effect; inconclusive = small, poorly fitted or top-dose-only effect; inactive = flat fitted curve, though single readings scatter.
target: Glutathione peroxidase 1 (Homo sapiens) (UniProt P07203); assay: Primary qHTS Assay for Inhibitors of Recombinant Selenoprotein Glutathione Peroxidase 1 (GPX1) (AID 1845191); details: recombinant GPX1, GR-coupled NADPH fluorescence, 15 min; series mostly up to 48.8 µM; activity, negative = inhibition: at the top concentration; note: potency is the fitted concentration of half-maximal effect
Sequence (P07203 whole entry, looked up): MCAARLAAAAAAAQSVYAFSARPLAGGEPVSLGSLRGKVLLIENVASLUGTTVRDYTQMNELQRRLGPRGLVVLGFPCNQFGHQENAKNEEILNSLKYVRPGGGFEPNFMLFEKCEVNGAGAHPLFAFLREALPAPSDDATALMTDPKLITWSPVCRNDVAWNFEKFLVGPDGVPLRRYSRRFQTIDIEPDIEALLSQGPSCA
Summary of the method: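 10 nM GPX1 + cpd, 30 min RT; start w/ 1 mM GSH, 0.5 mM cumene hydroperoxide, 0.5 mM NADPH, 100 nM GR, 0.01% BSA; buffer 50 mM Tris-HCl pH 7.5, 2 mM EDTA, 150 mM NaCl; Fl 340/450, 0 & 15 min.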
Note: nearly all actives have a fitted effect of over 65% in size.

Compound | Potency | outcome | activity, negative = inhibition
CC(=O)N(O)CCCCCNC(=O)CCC(=O)N(O)CCCCCNC(=O)CCC(=O)N(O)CCCCCN | inactive |  | 
c1ccc(CNCCNCc2ccccc2)cc1 |  | inactive | 
CC(C)N=C(N)/N=C(\N)Nc1ccc(Cl)cc1 |  | inactive | 
CN(C(=O)CN(CCO)CC(=O)N(C)C(C)(C)Cc1ccccc1)C(C)(C)Cc1ccccc1 |  |  | 1.69% (inactive)
CN(C)CCOc1ccccc1Cc1ccccc1 |  |  | -13.1% (inactive)
C[C@]12C=CC(=O)C=C1[C@@H](F)C[C@@H]1[C@@H]2[C@@H](O)C[C@@]2(C)[C@H]1CC[C@]2(O)C(=O)CO |  |  | -6.55% (inactive)
CC/C(=C(/CC)c1ccc(O)cc1)c1ccc(O)cc1 | inactive |  | 
COc1ccc(CCN2CCC(Nc3nc4ccccc4n3Cc3ccc(F)cc3)CC2)cc1 |  |  | -28.1% (inactive)
Oc1ccc(Cl)c2cccnc12 |  | inactive | 
C[C@]12CCC(=O)C=C1CC[C@H]1[C@@H]3CC[C@](O)(C(=O)CO)[C@@]3(C)C[C@H](O)[C@@]12F |  |  | -13.4% (inactive)
C#C[C@]1(O)CC[C@H]2[C@@H]3CCc4cc(OC5CCCC5)ccc4[C@H]3CC[C@@]21C |  |  | -20.4% (inactive)
CC(C)(C(=O)c1cccnc1)c1cccnc1 |  | inactive | 
CCCCCC=CCC=CCCCCCCCC(=O)OCC |  |  | 1.61% (inactive)
CC(=O)OCC(=O)[C@@]1(O)CC[C@H]2[C@@H]3CCC4=CC(=O)C=C[C@]4(C)[C@H]3[C@@H](O)C[C@@]21C | inactive |  | 
O=C(CCCN1CCC(O)(c2ccc(Br)cc2)CC1)c1ccc(F)cc1 |  |  | 4.54% (inactive)
CC(=O)Oc1ccc(C(=C2CCCCC2)c2ccc(OC(C)=O)cc2)cc1 |  |  | -16% (inactive)
OCc1ccccc1O |  |  | 1.84% (inactive)
C[C@]12C=CC(=O)C=C1CC[C@@H]1[C@@H]2[C@@H](O)C[C@@]2(C)[C@H]1CC[C@]2(O)C(=O)CO | inactive |  | 
C[C@H](CCC(=O)O)[C@H]1CC[C@H]2[C@@H]3C(=O)C[C@@H]4CC(=O)CC[C@]4(C)[C@H]3CC(=O)[C@]12C |  |  | 0.305% (inactive)
O=c1c(-c2ccccc2)c1-c1ccccc1 |  |  | -14.8% (inactive)

Compound | Potency | outcome | activity, negative = inhibition
CCCCOc1ccc(OCCCN2CCOCC2)cc1 |  | inactive | 
O=C1OCCN1/N=C/c1ccc([N+](=O)[O-])o1 |  |  | -15.5% (inactive)
CCN1CCCC1=O |  |  | -9.36% (inactive)
CN1CCCC(CC2c3ccccc3Sc3ccccc32)C1 (stereo not drawn) |  | inactive | 
CN(C)/N=N/c1nc[nH]c1C(N)=O |  | inactive | 
CNCC[C@@H](Oc1ccccc1C)c1ccccc1 |  |  | -15.6% (inactive)
Cc1c(C(C)C)c(=O)n(-c2ccccc2)n1C |  |  | -4.99% (inactive)
CN(C)CC/C=C1/c2ccccc2COc2ccc(CC(=O)O)cc21 | inactive |  | 
OC[C@H]1O[C@H](O[C@]2(CCl)O[C@H](CCl)[C@@H](O)[C@@H]2O)[C@H](O)[C@@H](O)[C@H]1Cl | inactive |  | 
C[C@@H]1C[C@H]2[C@@H]3CCC4=CC(=O)C=C[C@]4(C)[C@@]3(F)[C@@H](O)C[C@]2(C)[C@H]1C(=O)CO |  |  | -5.09% (inactive)
CCOC(=O)[C@H](CCc1ccccc1)N[C@@H](C)C(=O)N1Cc2ccccc2C[C@H]1C(=O)O | inactive |  | 
CC(=O)OCC(=O)[C@@]12N=C(C)O[C@@H]1C[C@H]1[C@@H]3CCC4=CC(=O)C=C[C@]4(C)[C@H]3[C@@H](O)C[C@@]12C | inactive |  | 
COC(=O)C1=C(C)NC(C)=C(C(=O)O[C@@H]2CCCN(Cc3ccccc3)C2)[C@@H]1c1cccc([N+](=O)[O-])c1 |  |  | -22.8% (inactive)
O=C1OC2(c3ccc(O)cc3Oc3cc(O)ccc32)c2ccccc21 |  |  | -23.2% (inactive)
CN1CCC[C@@H]1c1cccnc1 |  |  | 3.08% (inactive)
CC(=O)OCC(=O)[C@@]1(OC(C)=O)[C@@H](C)C[C@H]2[C@@H]3C[C@H](F)C4=CC(=O)C=C[C@]4(C)[C@@]3(F)[C@@H](O)C[C@@]21C |  | inactive | 
CC(=O)[C@H]1CC[C@H]2[C@@H]3C[C@H](C)C4=CC(=O)CC[C@]4(C)[C@H]3[C@@H](O)C[C@]12C |  | inactive | 
CC(=O)OCC(=O)NCCCOc1cccc(CN2CCCCC2)c1 |  |  | -11.9% (inactive)
Cc1cc2c(cc1CC(=O)c1sccc1S(=O)(=O)Nc1onc(C)c1Cl)OCO2 | 18 µM (active) and inactive |  | 

target: Phospholipid hydroperoxide glutathione peroxidase GPX4 (Homo sapiens) (UniProt P36969); assay: Primary qHTS Assay for Inhibitors of Recombinant Selenoprotein Glutathione Peroxidase 4 (GPX4) (AID 1845192); details: recombinant GPX4, GR-coupled NADPH fluorescence, 15 min; series mostly up to 50 µM; activity change, negative = inhibition: at the top concentration
Sequence (P36969 whole entry, looked up): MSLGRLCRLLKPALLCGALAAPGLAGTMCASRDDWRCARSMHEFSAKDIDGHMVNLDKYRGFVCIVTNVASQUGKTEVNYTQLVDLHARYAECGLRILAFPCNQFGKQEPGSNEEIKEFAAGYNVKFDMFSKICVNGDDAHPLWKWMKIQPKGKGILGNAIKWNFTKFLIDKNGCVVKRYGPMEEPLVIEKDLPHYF
Summary of the method: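 NADPH consumption, followed by fluorescence at 340/450 nm between 0 and 15 min, reports GPX4 activity via coupled glutathione reductase (100 nM). Enzyme 200 nM was pre-exposed to compound 30 min; 0.5 mM cumene hydroperoxide and 1 mM GSH served as substrates.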

Compound | Potency | outcome | activity change, negative = inhibition
CC(=O)N(O)CCCCCNC(=O)CCC(=O)N(O)CCCCCNC(=O)CCC(=O)N(O)CCCCCN | inactive |  | 
c1ccc(CNCCNCc2ccccc2)cc1 |  | inactive | 
CC(C)N=C(N)/N=C(\N)Nc1ccc(Cl)cc1 |  | inactive | 
CN(C(=O)CN(CCO)CC(=O)N(C)C(C)(C)Cc1ccccc1)C(C)(C)Cc1ccccc1 |  | inactive | 
CN(C)CCOc1ccccc1Cc1ccccc1 |  |  | -11.4% (inactive)
C[C@]12C=CC(=O)C=C1[C@@H](F)C[C@@H]1[C@@H]2[C@@H](O)C[C@@]2(C)[C@H]1CC[C@]2(O)C(=O)CO |  |  | -6.36% (inactive)
CC/C(=C(/CC)c1ccc(O)cc1)c1ccc(O)cc1 | inactive |  | 
COc1ccc(CCN2CCC(Nc3nc4ccccc4n3Cc3ccc(F)cc3)CC2)cc1 |  |  | -12.6% (inactive)
Oc1ccc(Cl)c2cccnc12 |  | inactive | 
C[C@]12CCC(=O)C=C1CC[C@H]1[C@@H]3CC[C@](O)(C(=O)CO)[C@@]3(C)C[C@H](O)[C@@]12F |  |  | -19.5% (inactive)
C#C[C@]1(O)CC[C@H]2[C@@H]3CCc4cc(OC5CCCC5)ccc4[C@H]3CC[C@@]21C |  |  | -24.1% (inactive)
CC(C)(C(=O)c1cccnc1)c1cccnc1 |  | inactive | 
CCCCCC=CCC=CCCCCCCCC(=O)OCC |  |  | -11.1% (inactive)
CC(=O)OCC(=O)[C@@]1(O)CC[C@H]2[C@@H]3CCC4=CC(=O)C=C[C@]4(C)[C@H]3[C@@H](O)C[C@@]21C | inactive |  | 
O=C(CCCN1CCC(O)(c2ccc(Br)cc2)CC1)c1ccc(F)cc1 |  | inactive | 
CC(=O)Oc1ccc(C(=C2CCCCC2)c2ccc(OC(C)=O)cc2)cc1 |  |  | -12.6% (inactive)
OCc1ccccc1O |  | inactive | 
C[C@]12C=CC(=O)C=C1CC[C@@H]1[C@@H]2[C@@H](O)C[C@@]2(C)[C@H]1CC[C@]2(O)C(=O)CO | inactive |  | 
C[C@H](CCC(=O)O)[C@H]1CC[C@H]2[C@@H]3C(=O)C[C@@H]4CC(=O)CC[C@]4(C)[C@H]3CC(=O)[C@]12C |  | inactive | 
O=c1c(-c2ccccc2)c1-c1ccccc1 |  | inactive | 

Compound | Potency | outcome | activity change, negative = inhibition
CCCCOc1ccc(OCCCN2CCOCC2)cc1 |  |  | 3.27% (inactive)
O=C1OCCN1/N=C/c1ccc([N+](=O)[O-])o1 |  |  | -9.67% (inactive)
CCN1CCCC1=O |  | inactive | 
CN1CCCC(CC2c3ccccc3Sc3ccccc32)C1 (stereo not drawn) |  | inactive | 
CN(C)/N=N/c1nc[nH]c1C(N)=O |  | inactive | 
CNCC[C@@H](Oc1ccccc1C)c1ccccc1 |  | inactive | 
Cc1c(C(C)C)c(=O)n(-c2ccccc2)n1C |  |  | 1.19% (inactive)
CN(C)CC/C=C1/c2ccccc2COc2ccc(CC(=O)O)cc21 | inactive |  | 
OC[C@H]1O[C@H](O[C@]2(CCl)O[C@H](CCl)[C@@H](O)[C@@H]2O)[C@H](O)[C@@H](O)[C@H]1Cl | inactive |  | 
C[C@@H]1C[C@H]2[C@@H]3CCC4=CC(=O)C=C[C@]4(C)[C@@]3(F)[C@@H](O)C[C@]2(C)[C@H]1C(=O)CO |  |  | -9.55% (inactive)
CCOC(=O)[C@H](CCc1ccccc1)N[C@@H](C)C(=O)N1Cc2ccccc2C[C@H]1C(=O)O |  |  | -8.64% (inactive)
CC(=O)OCC(=O)[C@@]12N=C(C)O[C@@H]1C[C@H]1[C@@H]3CCC4=CC(=O)C=C[C@]4(C)[C@H]3[C@@H](O)C[C@@]12C | inactive |  | 
COC(=O)C1=C(C)NC(C)=C(C(=O)O[C@@H]2CCCN(Cc3ccccc3)C2)[C@@H]1c1cccc([N+](=O)[O-])c1 |  |  | 1.78% (inactive)
O=C1OC2(c3ccc(O)cc3Oc3cc(O)ccc32)c2ccccc21 |  |  | -15.2% (inactive)
CN1CCC[C@@H]1c1cccnc1 |  | inactive | 
CC(=O)OCC(=O)[C@@]1(OC(C)=O)[C@@H](C)C[C@H]2[C@@H]3C[C@H](F)C4=CC(=O)C=C[C@]4(C)[C@@]3(F)[C@@H](O)C[C@@]21C |  | inactive | 
CC(=O)[C@H]1CC[C@H]2[C@@H]3C[C@H](C)C4=CC(=O)CC[C@]4(C)[C@H]3[C@@H](O)C[C@]12C |  | inactive | 
CC(=O)OCC(=O)NCCCOc1cccc(CN2CCCCC2)c1 |  |  | -16.2% (inactive)
Cc1cc2c(cc1CC(=O)c1sccc1S(=O)(=O)Nc1onc(C)c1Cl)OCO2 | inactive |  | 
